# Measured values: PubChem BioAssay (NCATS)
# Values without a mark were called inactive. Results filed as inconclusive are left out. Entries that show only a call come without a potency. Active and inactive are the calls of the source. Unless noted, calls come from the whole dose curve; as a rule, active = well fitted curve in the direction sought with a large enough effect; inconclusive = small, poorly fitted or top-dose-only effect, or another doubt; inactive = no such curve, though single readings can be large; an effect the other way counts as inactive or inconclusive.
# Key:
# [1] = qHTS assay for measurement of the activity of small molecule inhibitors on Zika virus induced Caspase-3 activity in human iPSC derived neural progenitor cells (hNPCs) (AID 1224857); note: nearly all actives have a fitted effect of over 65% in size
# Outline: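 hNPCs seeded 350 cells/well, cultured 16–20 h; compounds added 1 h before ZIKV (2 FFU/cell), 37 C 6 h. Caspase-Glo 3/7 luminescence after 30 min RT; % inhibition from induction scaled to uninfected (0%) and infected (100%) wells.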
# [2] = qHTS assay for measurement of the activity of small molecule inhibitors on Zika virus induced Caspase-3 activity in human astrocytoma cells (AID 1224859)
# Outline: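 Luminescence read-out (Caspase-Glo 3/7, 30 min RT) of caspase activity in SNB-19 cells infected 6 h with ZIKV, 2 FFU/cell, after 1 h compound pretreatment; % inhibition from induction normalised to uninfected (0%) and infected (100%) wells.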
# [3] = qHTS assay to identify small molecule inhibitors of chordoma cells - UCH-1 (AID 1259355); note: nearly all actives have a fitted effect of over 55% in size
# Outline: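 Seed 800 cells per well; incubate overnight at 37 C, 5% CO2. Add test compounds (15 concentrations), then the auranofin–topoisomerase-agent combination. Incubate 48hr, add CellTiter-Glo, wait 30min, read luminescence.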
# [4] = qHTS assay to identify small molecule inhibitors of chordoma cells - UCH-2 (AID 1259356); note: series mostly up to about 46 µM
# [5] = P-glycoprotein substrates identified in KB-8-5-11 adenocarcinoma cell line, qHTS therapeutic library screen (AID 1346987); note: nearly all actives have a fitted effect of over 65% in size; note: potency is the fitted concentration of half-maximal effect
# Outline: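 KB-8-5-11: colchicine-selected sub-line of KB-3-1 over-expressing P-gp; assay medium lacked colchicine. 72 h drug exposure at 37 degree C, CellTiter-Glo.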
# [6] = NS1 protein of Zika virus - qHTS assay to identify small molecule inhibitors in human HEK 293 cells (AID 1347053); note: series mostly up to about 46 µM; nearly all actives have a fitted effect of over 55% in size
# Outline: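 Inhibition of NS1 expression was scored in HEK 293 cells given compound 1 h ahead of MR766 virus (MOI = 0.5). Following 24 h at 37 C, two anti-NS1 antibodies generated a TR-FRET signal, scaled between uninfected and infected controls.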
# [7] = qHTS of pediatric cancer cell lines to identify multiple opportunities for drug repurposing: Primary screen for TC32 cells (AID 1347089); note: nearly all actives have a fitted effect of over 60% in size
# Outline: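 Measured quantity: luminescence from CellTiter-Glo, reflecting metabolically active TC32 cells following 48 h of compound. Curves came straight from multi-point titrations, with 8 or 11 points in primary and 11 in confirmatory screening.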
# [8] = molecular target: T1, Tyrosine-protein phosphatase non-receptor type substrate 1 (Homo sapiens) + Leukocyte surface antigen CD47 (Homo sapiens) (UniProt P78324+Q08722); assay: CD47-SIRPalpha protein protein interaction - LANCE assay qHTS validation (AID 1347057; active = well fitted curve in the direction sought with a large enough effect in the signal ratio, with a control signal flat, not every such curve was filed as active; the % refers to the signal ratio; note: series mostly up to about 38 µM)
# T1 sequence (P78324 whole entry, looked up): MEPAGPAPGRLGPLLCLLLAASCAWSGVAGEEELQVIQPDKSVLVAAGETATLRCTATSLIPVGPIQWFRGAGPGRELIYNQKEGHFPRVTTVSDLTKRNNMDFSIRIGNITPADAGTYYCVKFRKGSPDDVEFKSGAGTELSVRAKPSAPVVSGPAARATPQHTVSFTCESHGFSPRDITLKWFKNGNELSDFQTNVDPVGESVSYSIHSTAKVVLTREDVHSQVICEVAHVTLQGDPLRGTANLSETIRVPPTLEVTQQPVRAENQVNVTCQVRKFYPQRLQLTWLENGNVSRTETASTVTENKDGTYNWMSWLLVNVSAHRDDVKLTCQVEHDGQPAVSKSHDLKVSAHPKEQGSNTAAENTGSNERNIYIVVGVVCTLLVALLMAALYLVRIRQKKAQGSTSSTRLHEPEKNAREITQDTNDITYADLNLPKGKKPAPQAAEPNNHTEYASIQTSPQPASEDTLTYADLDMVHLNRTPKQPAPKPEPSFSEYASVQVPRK
# T1 sequence (Q08722 whole entry, looked up): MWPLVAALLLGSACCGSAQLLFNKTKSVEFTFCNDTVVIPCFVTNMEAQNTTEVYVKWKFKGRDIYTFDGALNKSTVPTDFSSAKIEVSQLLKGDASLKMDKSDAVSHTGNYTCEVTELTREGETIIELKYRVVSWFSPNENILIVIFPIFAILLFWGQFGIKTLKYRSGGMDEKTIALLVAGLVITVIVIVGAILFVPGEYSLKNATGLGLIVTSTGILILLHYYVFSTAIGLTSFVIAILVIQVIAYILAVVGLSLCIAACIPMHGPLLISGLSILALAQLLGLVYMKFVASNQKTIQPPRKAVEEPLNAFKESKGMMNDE
# Outline: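 First, His-tagged CD47 and Eu-labelled anti-His antibody met the compound for 30 min; next, site-specifically biotinylated SIRPalpha was added for 30 min; finally streptavidin-APC was added before reading the TR-FRET ratio.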
# [9] = molecular target: T1, Tyrosine-protein phosphatase non-receptor type substrate 1 (Homo sapiens) + Leukocyte surface antigen CD47 (Homo sapiens); assay: CD47-SIRPalpha protein protein interaction - Alpha assay qHTS validation (AID 1347059);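 note: bead proximity luminescence from CD47 binding SIRPalpha after compound preincubation with SIRPalpha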
# Outline: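 Binding is measured by AlphaScreen proximity: Ni-NTA acceptor beads capture His-CD47, streptavidin donor beads capture biotin-SIRPalpha. Each of three additions (SIRPalpha with compound, CD47, beads) incubates 30 min at room temperature protected from light.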
# [10] = molecular target: Atrial natriuretic peptide receptor 1 (Homo sapiens) (UniProt P16066); assay: Natriuretic polypeptide receptor (hNpr1) antagonism - Pilot screen (AID 1347049; calls by dose curve;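 note: agonist-evoked cGMP luminescence read 20 min after hNppA addition; series mostly up to about 58 µM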)
# Atrial natriuretic peptide receptor 1 (Homo sapiens), sequence (P16066 whole entry, looked up): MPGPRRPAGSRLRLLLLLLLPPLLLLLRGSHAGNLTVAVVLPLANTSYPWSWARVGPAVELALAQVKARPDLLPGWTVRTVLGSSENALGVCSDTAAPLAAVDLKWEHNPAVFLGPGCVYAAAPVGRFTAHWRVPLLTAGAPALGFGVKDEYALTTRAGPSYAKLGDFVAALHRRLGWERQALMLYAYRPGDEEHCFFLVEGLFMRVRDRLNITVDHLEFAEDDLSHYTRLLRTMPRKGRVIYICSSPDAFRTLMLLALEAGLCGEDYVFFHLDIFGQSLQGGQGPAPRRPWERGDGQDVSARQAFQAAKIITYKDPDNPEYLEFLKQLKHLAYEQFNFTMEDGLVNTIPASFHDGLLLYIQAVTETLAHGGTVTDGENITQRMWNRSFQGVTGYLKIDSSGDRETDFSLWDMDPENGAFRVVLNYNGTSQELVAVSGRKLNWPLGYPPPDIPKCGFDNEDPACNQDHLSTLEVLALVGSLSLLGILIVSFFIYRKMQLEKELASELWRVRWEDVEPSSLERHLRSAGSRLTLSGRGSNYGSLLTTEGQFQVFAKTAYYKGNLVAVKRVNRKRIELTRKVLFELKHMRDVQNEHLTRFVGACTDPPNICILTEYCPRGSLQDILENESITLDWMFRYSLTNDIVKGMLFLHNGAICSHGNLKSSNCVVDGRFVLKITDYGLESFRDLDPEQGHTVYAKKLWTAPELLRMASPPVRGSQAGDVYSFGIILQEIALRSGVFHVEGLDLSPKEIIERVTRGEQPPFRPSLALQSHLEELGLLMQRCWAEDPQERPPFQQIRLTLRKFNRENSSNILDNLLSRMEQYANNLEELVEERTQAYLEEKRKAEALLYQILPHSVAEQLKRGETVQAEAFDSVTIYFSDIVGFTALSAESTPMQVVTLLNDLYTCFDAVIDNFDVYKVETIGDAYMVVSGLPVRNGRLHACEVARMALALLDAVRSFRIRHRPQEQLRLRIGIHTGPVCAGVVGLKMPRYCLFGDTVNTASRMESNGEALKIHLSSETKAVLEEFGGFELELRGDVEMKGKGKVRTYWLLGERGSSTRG
# Outline: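 Readout is cGMP-driven firefly luciferase luminescence in HEK293 cells carrying hNpr1 and a PDE5-domain GloSensor, read before and 20 min after 0.1 nM hNppA stimulation. Cells had 2% substrate reagent for 2 h and test compound for 30 min.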
# [11] = molecular target: Parathyroid hormone/parathyroid hormone-related peptide receptor (Homo sapiens) (UniProt Q03431); assay: qHTS for PTHR1 Agonists: Optimization Screen against the NCGC LOPAC library (AID 1347079);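 note: GloSensor cAMP luminescence in HEK-293 GP2 cells expressing human PTHR1 with IBMX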
# Parathyroid hormone/parathyroid hormone-related peptide receptor (Homo sapiens), sequence (Q03431 whole entry, looked up): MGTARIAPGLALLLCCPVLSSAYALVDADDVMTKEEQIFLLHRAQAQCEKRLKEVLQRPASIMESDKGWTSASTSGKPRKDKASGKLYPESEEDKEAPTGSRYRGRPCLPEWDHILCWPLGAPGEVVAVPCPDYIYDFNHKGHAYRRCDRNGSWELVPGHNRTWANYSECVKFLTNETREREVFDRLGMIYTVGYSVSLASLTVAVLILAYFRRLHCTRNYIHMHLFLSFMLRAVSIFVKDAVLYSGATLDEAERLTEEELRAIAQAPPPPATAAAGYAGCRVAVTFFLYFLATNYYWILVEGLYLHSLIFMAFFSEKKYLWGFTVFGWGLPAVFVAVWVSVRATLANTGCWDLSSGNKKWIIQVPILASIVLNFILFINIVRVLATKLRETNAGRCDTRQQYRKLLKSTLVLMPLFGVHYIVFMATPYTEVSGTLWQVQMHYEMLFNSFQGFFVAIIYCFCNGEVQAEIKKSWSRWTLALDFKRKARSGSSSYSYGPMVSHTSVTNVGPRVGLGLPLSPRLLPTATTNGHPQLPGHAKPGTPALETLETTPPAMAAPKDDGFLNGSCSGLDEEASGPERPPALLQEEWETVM
# Outline: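 Compounds were tested across a qHTS titration. PTHR1-expressing GP2 cells report cAMP rises via GloSensor luminescence after 1 hr compound exposure at 37C with IBMX present.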
# [12] = Natriuretic polypeptide receptor (hNpr1) antagonism - Pilot counterscreen GloSensor control cell line (AID 1347045; calls by dose curve; note: series mostly up to about 38 µM)
# Outline: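 HEK293 cells carrying the GloSensor cGMP sensor (GIP/pGS-40F) were loaded with 2% GloSensor reagent for 2 h, exposed to compounds for 30 min, and then stimulated with 50 uM sodium nitroprusside for 20 min at room temperature.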
# [13] = molecular target: Atrial natriuretic peptide receptor 2 (Homo sapiens) (UniProt P20594); assay: Natriuretic polypeptide receptor (hNpr2) antagonism - Pilot subtype selectivity assay (AID 1347050; calls by dose curve)
# Atrial natriuretic peptide receptor 2 (Homo sapiens), sequence (P20594 whole entry, looked up): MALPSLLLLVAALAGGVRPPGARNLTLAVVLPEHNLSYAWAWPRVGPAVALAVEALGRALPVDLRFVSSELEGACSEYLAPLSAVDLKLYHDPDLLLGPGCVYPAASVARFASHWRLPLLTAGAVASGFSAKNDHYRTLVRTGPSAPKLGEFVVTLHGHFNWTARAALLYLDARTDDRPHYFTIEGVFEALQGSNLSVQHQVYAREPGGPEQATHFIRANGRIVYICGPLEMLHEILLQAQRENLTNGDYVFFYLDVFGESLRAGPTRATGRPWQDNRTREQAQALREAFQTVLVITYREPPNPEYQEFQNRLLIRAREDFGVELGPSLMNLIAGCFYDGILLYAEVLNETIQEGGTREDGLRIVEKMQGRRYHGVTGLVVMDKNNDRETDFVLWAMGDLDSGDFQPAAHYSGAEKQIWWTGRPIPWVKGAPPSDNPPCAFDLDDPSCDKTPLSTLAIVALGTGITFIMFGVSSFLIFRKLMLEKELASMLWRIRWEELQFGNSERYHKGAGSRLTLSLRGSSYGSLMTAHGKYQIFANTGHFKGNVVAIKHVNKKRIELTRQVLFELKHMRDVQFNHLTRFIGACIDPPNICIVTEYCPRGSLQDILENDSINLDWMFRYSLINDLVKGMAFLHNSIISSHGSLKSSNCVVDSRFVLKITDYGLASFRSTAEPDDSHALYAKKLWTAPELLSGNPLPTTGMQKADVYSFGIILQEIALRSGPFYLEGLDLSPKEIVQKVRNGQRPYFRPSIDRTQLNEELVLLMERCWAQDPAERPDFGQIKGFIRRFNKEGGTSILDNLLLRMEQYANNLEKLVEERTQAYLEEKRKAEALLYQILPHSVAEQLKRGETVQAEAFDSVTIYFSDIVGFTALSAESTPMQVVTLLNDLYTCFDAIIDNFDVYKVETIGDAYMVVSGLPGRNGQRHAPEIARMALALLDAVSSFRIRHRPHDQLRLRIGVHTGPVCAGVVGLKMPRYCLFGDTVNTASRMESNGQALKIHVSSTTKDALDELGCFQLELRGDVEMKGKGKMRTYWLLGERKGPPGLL
# Outline: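 Pilot selectivity screen against hNpr2: HEK293 cGMP-sensor cells are treated with LOPAC1280 compounds, then with hNppC peptide at 1 nM final. The cGMP-driven luminescence change over 20 min at room temperature is the read-out.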
# [14] = Identifying Small Molecule Inhibitors of Pancreatic Cancer Stem Cells (A278, Adherent) (AID 1259361);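 note: viability read after 48 h compound exposure; nearly all actives have a fitted effect of over 35% in size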
# Outline: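 Adherent (2D) versus sphere (3D) formats; spheres generated 14 d in SCM beforehand. Compound transferred by pin tool after 4 h, 48 h incubation, CellTiter-Glo endpoint.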
# [15] = Identifying Small Molecule Inhibitors of Pancreatic Cancer Stem Cells (Panc1, Adherent) (AID 1259362); conditions: Potency: viability; note: potency is the fitted concentration of half-maximal effect
# Outline: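 Luminescent ATP readout (CellTiter-Glo) quantifies surviving cells after a 48 h drug incubation. Normalization uses DMSO wells as no inhibition and media-only wells as full inhibition; bortezomib served as positive control.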
smiles,measurement,setting,value
C/C(=C(\CCOP(=O)(O)O)SC(=O)c1ccccc1)N(C=O)Cc1cnc(C)nc1N,"activity change, negative = inhibition",[1],4.2% [at 4.53 µM]
same,"activity change, negative = inhibition",[2],26.7% [at 4.53 µM]
same,Potency,[3],inactive
same,outcome,[4],inactive
same,Potency,[5],inactive
same,"activity change, negative = inhibition",[6],3.35% [at 4.81 µM]
same,"activity change, negative = cytotoxic",[7],9.22% [at 4.81 µM]
CC(=O)c1ccc2c(c1)N(CCCN(C)C)c1ccccc1S2,outcome,[1],inactive
same,outcome,[2],inactive
same,Potency,[3],inactive
same,outcome,[4],inactive
same,Potency,[5],inactive
same,Potency,[6],inactive
same,outcome,[8],inactive
same,outcome,[9],inactive
same,Potency,[7],inactive
CCN(CC)CCSC(=O)C(c1ccccc1)c1ccccc1,outcome,[1],inactive
same,outcome,[2],inactive
same,Potency,[3],inactive
same,outcome,[4],inactive
same,Potency,[5],inactive
same,Potency,[6],inactive
same,Potency,[7],inactive
CSc1ccc2c(c1)C(N1CCN(C)CC1)Cc1ccccc1S2 (centres undefined),outcome,[1],inactive
same,outcome,[2],inactive
same,Potency,[3],inactive
same,outcome,[4],inactive
same,Potency,[5],inactive
same,outcome,[10],inactive
same,outcome,[8],inactive
same,Potency,[11],inactive
Cc1cc(N)c2ccccc2[n+]1CCCCCCCCCC[n+]1c(C)cc(N)c2ccccc21,outcome,[1],inactive
same,outcome,[2],inactive
same,Potency,[3],inactive
same,outcome,[4],inactive
same,Potency,[5],inactive
same,outcome,[12],inactive
same,outcome,[10],inactive
same,Potency,[13],inactive
same,outcome,[8],inactive
same,outcome,[9],inactive
same,Potency,[11],inactive
CCN(CC)CCCC(C)Nc1c2ccc(Cl)cc2nc2ccc(OC)cc12 (centres undefined),outcome,[1],inactive
same,outcome,[2],inactive
same,Potency,[3],inactive
same,outcome,[4],inactive
same,Potency,[5],6.32 µM (active)
same,outcome,[10],inactive
same,Potency,[13],inactive
same,Potency,[6],inactive
same,Potency,[11],inactive
same,Potency,[7],inactive
Nc1ncnc2c1ncn2[C@@H]1O[C@H](CO)[C@@H](O)[C@H]1O,outcome,[1],inactive
same,outcome,[2],inactive
same,Potency,[3],inactive
same,outcome,[4],inactive
same,Potency,[5],inactive
same,outcome,[12],inactive
same,outcome,[10],inactive
same,Potency,[13],inactive
same,Potency,[6],inactive
same,outcome,[8],inactive
same,outcome,[9],inactive
same,Potency,[11],inactive
CC1=C(CC(=O)O)c2cc(F)ccc2/C1=C\c1ccc(S(C)=O)cc1 (centres undefined),outcome,[1],inactive
same,outcome,[2],inactive
same,Potency,[3],inactive
same,outcome,[4],inactive
same,Potency,[5],inactive
same,outcome,[10],inactive
same,Potency,[13],inactive
same,Potency,[6],inactive
same,Potency,[11],inactive
same,Potency,[7],inactive
COc1ccc2cc1Oc1ccc(cc1)C[C@H]1c3c(cc4c(c3Oc3cc5c(cc3OC)CCN(C)[C@@H]5C2)OCO4)CCN1C,outcome,[1],inactive
same,outcome,[2],inactive
same,"activity, negative = inhibition",[3],-13.6% [at 1.88 µM]
same,outcome,[4],inactive
same,Potency,[5],20.6 µM (active)
CCOC(=O)c1ccc(O)cc1,outcome,[1],inactive
same,outcome,[2],inactive
same,Potency,[3],inactive
same,outcome,[4],inactive
same,Potency,[5],inactive
same,Potency,[6],inactive
same,Potency,[7],inactive
CNC(=O)Oc1ccc2c(c1)[C@]1(C)CCN(C)[C@@H]1N2C,outcome,[1],inactive
same,outcome,[2],inactive
same,Potency,[3],inactive
same,outcome,[4],inactive
same,Potency,[5],inactive
same,outcome,[12],inactive
same,Potency,[13],inactive
same,Potency,[6],inactive
same,outcome,[8],inactive
same,outcome,[9],inactive
same,Potency,[11],inactive
same,Potency,[7],inactive
Nc1ccc(S(=O)(=O)Nc2nccs2)cc1,outcome,[1],inactive
same,outcome,[2],inactive
same,Potency,[3],inactive
same,outcome,[4],inactive
same,Potency,[5],inactive
same,Potency,[6],inactive
same,Potency,[7],inactive
CCCn1cnc2c1c(=O)n(CCCCC(C)=O)c(=O)n2C,outcome,[1],inactive
same,outcome,[2],inactive
same,Potency,[3],inactive
same,outcome,[4],inactive
same,Potency,[5],inactive
same,outcome,[12],inactive
same,outcome,[10],inactive
same,Potency,[13],inactive
same,Potency,[6],inactive
same,outcome,[8],inactive
same,outcome,[9],inactive
same,Potency,[11],inactive
same,Potency,[7],inactive
CCCCc1ncc(/C=C(\Cc2cccs2)C(=O)O)n1Cc1ccc(C(=O)O)cc1,outcome,[1],inactive
same,outcome,[2],inactive
same,Potency,[3],inactive
same,outcome,[4],inactive
same,Potency,[5],inactive
same,Potency,[6],inactive
same,outcome,[8],inactive
same,outcome,[9],inactive
same,Potency,[7],inactive
C[C@@H]1CN(c2c(F)c(F)c3c(=O)c(C(=O)O)cn(C4CC4)c3c2F)C[C@H](C)N1,outcome,[1],inactive
same,outcome,[2],inactive
same,Potency,[3],inactive
same,outcome,[4],inactive
same,Potency,[5],inactive
same,Potency,[6],inactive
same,Potency,[7],inactive
CCCCC/C(C=O)=C\c1ccccc1,outcome,[1],inactive
same,outcome,[2],inactive
same,Potency,[3],inactive
same,outcome,[4],inactive
same,Potency,[5],inactive
same,Potency,[6],inactive
same,Potency,[7],inactive
CCCCCCCCCCCCCCCC(=O)NCCO,outcome,[1],inactive
same,outcome,[2],inactive
same,Potency,[3],inactive
same,outcome,[4],inactive
same,Potency,[5],inactive
same,outcome,[10],inactive
same,Potency,[13],inactive
same,Potency,[6],inactive
same,Potency,[11],inactive
same,Potency,[7],inactive
O=C1Nc2ccc(Cl)cc2[C@@](C#CC2CC2)(C(F)(F)F)O1,outcome,[1],inactive
same,outcome,[2],inactive
same,Potency,[3],inactive
same,outcome,[4],inactive
same,IC50 (viability decrease),[14],48.1 µM (active)
same,Potency,[15],48.1 µM (active)
same,Potency,[6],inactive
same,Potency,[7],inactive
[Cl][In]([Cl])[Cl],outcome,[1],inactive
same,outcome,[2],inactive
same,Potency,[3],inactive
same,outcome,[4],inactive
same,Potency,[5],inactive
same,Potency,[6],inactive
OCC(O)CN1CCN(c2ccccc2)CC1 (centres undefined),outcome,[1],inactive
same,outcome,[2],inactive
same,Potency,[3],inactive
same,outcome,[4],inactive
same,Potency,[5],inactive
same,Potency,[6],inactive
same,Potency,[7],inactive
COc1ccc(Cl)cc1C(=O)NCCc1ccc(S(=O)(=O)NC(=O)NC2CCCCC2)cc1,outcome,[1],inactive
same,outcome,[2],inactive
same,Potency,[3],inactive
same,outcome,[4],inactive
same,Potency,[5],inactive
same,outcome,[12],inactive
same,outcome,[10],inactive
same,Potency,[13],inactive
same,Potency,[6],inactive
same,outcome,[8],inactive
same,outcome,[9],inactive
same,Potency,[11],inactive
same,Potency,[7],inactive
COc1cc(C(=O)N2CCOCC2)cc(OC)c1OC,outcome,[1],inactive
same,outcome,[2],inactive
same,Potency,[3],inactive
same,outcome,[4],inactive
same,Potency,[5],inactive
same,Potency,[6],inactive
same,Potency,[7],inactive
CC1=C(C/C=C(\C)CCC[C@H](C)CCC[C@H](C)CCCC(C)C)C(=O)c2ccccc2C1=O,outcome,[1],inactive
same,outcome,[2],inactive
same,Potency,[3],inactive
same,outcome,[4],inactive
same,Potency,[5],inactive
same,Potency,[6],inactive
same,Potency,[7],inactive
